Inconclusive results are not listed. More than one record can exist for a structure, and the calls need not agree. The source made the active and inactive calls. Calls follow the shape of the dose curve; as a rule, active = well fitted cell-killing curve with a large enough effect in the repeat runs (not every such curve was filed as active); inconclusive = weak or mixed curves, or effect the other way; inactive = no such curve, though single readings can be large or run the other way.
Experiment: qHTS assay to identify small molecule antagonists of the estrogen related receptor signaling pathway with the pleiotropic PPARgamma coactivator (PGC) from Tox21 10K library - cell viability counter screen (AID 1224840); also: nearly all actives have a fitted effect of over 40% in size
Conditions: PGC/ERR reporter cells viability, CellTiter-Fluor, 17.5 h; series mostly up to 92.4 µM; viability change, negative = cytotoxic: at the top concentration
Text: National Center for Advancing Translational Sciences [NCATS]
NIH Chemical Genomics Center [NCGC]
U.S. Environmental Protection Agency [EPA]
National Institutes of Environmental Health Sciences [NIEHS]
National Toxicology Program [NTP]
U.S. Food and Drug Administration [FDA]
Estrogen related receptors (ERRs), the first orphan nuclear receptors discovered, play an important role in the control of cellular energy metabolism. ERRs are required for high-energy production in response to the environmental challenges. The pleiotropic PPARgamma coactivator (PGC) is a major partner of ERR and a key regulator in energy homeostasis. Together they have been implicated in the etiology of metabolic disorders such as Type 2 diabetes and metabolic syndrome. ERR-alpha was also identified as an adverse marker for breast cancer progression; ERR-alpha-positive tumors have a poor prognosis. To screen and to identify environmental compounds that perturb the ERR and PGC/ERR signaling pathways could provide valuable information for potential therapeutic or preventive measures in the treatment of metabolic disease. To differentiate true PGC/ERR antagonists or agonist from cytotoxic substances, the assay is multiplexed with cell viability assay.
Tox21 Assay Protocol Summary:
The PGC/ERR cells were dispensed at 2,000 cells/5 ul/well in 1536-well white plates using a Multidrop dispenser. After the assay plates were incubated at a 37 C/5% CO2 incubator for 6 hours, 23 nL of compounds dissolved in DMSO, positive and negative controls or DMSO only was transferred to the assay plate by a pin tool. The plates were incubated at 37 C for 17.5 hours. 1 ul/well of CellTiter-Fluor reagent was added into the assay plates using a Flying Reagent Dispenser. After 30-minute incubation at 37 C/5% CO2, the fluorescence intensity in the plates was measured using a ViewLux plate reader.
% is scaled to controls: 0 for no effect and ±100 for the full control effect; potency is read from the fitted curve at half-maximal effect.

SMILES	Potency	viability change, negative = cytotoxic
CCCCCCCCCCCCCC[N+](C)(C)Cc1ccccc1	62.1 µM (active) and inactive	–
Cc1nc2n(c(=O)c1CCN1CCC(c3noc4cc(F)ccc34)CC1)CCCC2	–	14% [at 42.5 µM] (inactive)
NC[C@H]1O[C@H](O[C@H]2[C@H](O[C@@H]3O[C@H](CO)[C@@H](O)[C@H]3O)C(O)[C@H](N)C[C@@H]2N)[C@H](N)[C@@H](O)[C@@H]1O (stereo not given in full)	–	0.247% [at 8.39 µM] (inactive)
CCC(COC(=O)CCS)(COC(=O)CCS)COC(=O)CCS	–	0.0971% (inactive)
O=c1oc2cc(O)ccc2c2oc3cc(O)ccc3c12	–	-8.2% (inactive)
CC(C)(C)C1CCC(=O)CC1	–	-4.55% (inactive)
CCCCCCCCCCCCCCCC[N+](C)(C)CC	30.7 µM (active) and inactive	–
O=C1c2ccccc2C(=O)N1SC1CCCCC1	inactive	–
COc1cc(C)ccc1O	–	13.9% (inactive)
CNc1ccc([N+](=O)[O-])cc1	48.7 µM (active)	–
CC[N+](CC)(CC)CCOc1ccc(/C=C/c2ccccc2)cc1	–	-12.7% [at 42.5 µM] (inactive)
C#C[C@]1(OC(C)=O)CC[C@H]2[C@@H]3CCC4=C[C@@H](OC(C)=O)CC[C@@H]4[C@H]3CC[C@@]21C	–	-22.9% [at 42.5 µM] (inactive)
Cc1ccc(C(C)C)cc2c(C)ccc1-2	–	19.7% [at 42.5 µM] (inactive)
C=Cc1cccc(C)c1	inactive	–
CC(C)(C)NSc1nc2ccccc2s1	–	-6.69% (inactive)
C=CCn1c(=O)n(CC=C)c(=O)n(CC=C)c1=O	–	0.297% (inactive)
CCCCCCCCCCCC(=O)OCC(C)OC(=O)CCCCC(=O)O (stereo not given)	–	0.232% [at 42.5 µM] (inactive)
O=c1[nH]c2ccccc2n1CCCN1CCN(C(c2ccccc2)c2ccccc2)CC1	23.7 µM (active)	–
CCCC(=O)OC(C)(C)Cc1ccccc1	–	5.74% (inactive)
CCCCCc1ccc(Cl)cc1	–	-3.53% (inactive)

SMILES	Potency	viability change, negative = cytotoxic
C#CC1(O)CC[C@H]2[C@@H]3CCC4=CCCC[C@@H]4[C@H]3CC[C@@]21C (stereo not given in full)	33.5 µM (active)	–
O=C(O)CN(CCN(CC(=O)O)CC(=O)O)CC(=O)O	–	1.11% [at 3.27 µM] (inactive)
O=[N+]([O-])c1ccc(F)c(Cl)c1	–	-4.23% (inactive)
C=C(C)c1cccc(C(=C)C)c1	–	-8.99% (inactive)
CCCCCCCCCCCCOC(=O)c1ccc(O)cc1	–	-2.34% (inactive)
Cc1cc(-n2nc3ccc(Cl)cc3n2)c(O)c(C(C)(C)C)c1	–	7.84% [at 42.5 µM] (inactive)
COc1ccc2cc1Oc1ccc(cc1)C[C@H]1c3c(cc4c(c3Oc3cc5c(cc3OC)CCN(C)[C@@H]5C2)OCO4)CCN1C	21.1 µM (active)	–
Cc1ccc(-c2ccccc2)cc1	–	-1.69% (inactive)
C=CC(C)(CCC=C(C)C)OC=O (stereo not given)	–	0.979% (inactive)
Cc1nc(-c2ccc(Cl)cc2)oc1COC(C)(C)C(=O)O	–	-0.0447% [at 42.5 µM] (inactive)
CC(C)(C)c1csc(-c2cc3cc(OCc4ccccc4CC(=O)O)ccc3o2)n1	–	-24.1% (inactive)
CCCCOC(=O)CO	–	-0.856% (inactive)
CCCCCCCC/C=C\CCCCCCCCN	–	14.7% [at 42.5 µM] (inactive)
Cc1cc(C(C#N)c2ccc(Cl)cc2)c(Cl)cc1NC(=O)c1cc(I)cc(I)c1O (stereo not given)	–	-14.4% [at 42.5 µM] (inactive)
[Cl][Pt-2]([Cl])([Cl])[Cl]	–	-2.08% (inactive)
C#C[C@]1(OC(C)=O)CC[C@H]2[C@@H]3CCC4=C/C(=N/O)CC[C@@H]4[C@H]3CC[C@@]21CC	–	-21.1% [at 42.5 µM] (inactive)
C=C(C)C(=O)OCCCCCCCCCC	–	0.426% (inactive)
C#Cc1ccc(-c2ccccc2F)cc1	–	0.848% [at 42.5 µM] (inactive)
CCC(C)[O-].CCC(C)[O-].CCOC(=O)/C=C(/C)[O-].[Al+3]	–	3.97% (inactive)
C[Si](Cl)(c1ccccc1)c1ccccc1	–	-22.2% (inactive)
